In the library only some 20% were active in any assay of this set; here they are far more common.
CHX counter – counter-screen hit for Shiga toxin inhibitors, cycloheximide; cell reporter, cycloheximide protein synthesis inhibition counterscreen; max response, %; 12% of 300,000 active; in the data active = max response mostly above about 13%, no sharp cut-off; inactive = mostly below about 14%; also: read at 38.3 µM for the half of the compounds with a filed dose; 0% is about no effect
Shiga toxin inh – inhibitors of Shiga toxin in Vero cells | inhibition, % at 38.7 µM | 9.2% of 290,000 active | Vero cells, Shiga toxin protein synthesis inhibition reporter; in the data active = inhibition mostly above about 28%, no sharp cut-off; inactive = mostly below about 43%; also: 0% is about no effect
Pf growth 96h – P. falciparum growth inhibition at 96 hour, primary screen for plastid delayed-death inhibitors; P. falciparum luciferase reporter growth, 96 h; Potency, µM (doses to about 28.7 µM), for inactives: top-dose activity change, negative = inhibition, actives largely listed as inhibitors; 6.9% of 320,000 active; AID 504834; also: potency is read from the fitted curve at half-maximal effect; % is scaled to controls: 0 for no effect and ±100 for the full control effect
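Compounds incubated with erythrocytes infected by luciferase-expressing P. falciparum (2% hematocrit, 0.05% parasitemia final) for 96 hours, 37 C in 5% CO2. Growth inhibition scored as decreased luciferase luminescence.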
HCMV inh – human cytomegalovirus inhibition. HFF cells, HCMV-luciferase reporter, 72 h; active compounds read low. activity change, negative = inhibition, % at 57.5 µM. 4.5% of 410,000 active; in the data active = activity change below about -60%; inconclusive = no clear call, values can overlap the other calls; inactive = above about -39%; also: % is scaled to controls: 0 for no effect and ±100 for the full control effect
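Compounds were evaluated in HFFs infected with an HCMV luciferase reporter virus (MOI 1 PFU/cell). Luciferase in lysates collected 72 h post infection served as the replication measure.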
Pf growth 48h – inhibits P. falciparum growth in the first generation, 48 h; Potency, µM (doses to about 28.7 µM), inactives show top-dose activity change, negative = inhibition, most hits filed as inhibitors; P. falciparum luciferase growth in erythrocytes, 48 h; 5.9% of 310,000 active; also: potency is read from the fitted curve at half-maximal effect; % is scaled to controls: 0 for no effect and ±100 for the full control effect
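Luciferase-expressing P. falciparum in infected erythrocytes (2% hematocrit, 0.1% parasitemia final) in RPMI 1640/0.5% Albumax were exposed to compound for 48 hours at 37 C, 5% CO2; growth read as luminescence.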
Active calls of the source: *; ? = inconclusive; . = no result given; + = active, no number; [ ] = remark or other dose. Unless noted, calls follow the shape of the dose curve; as a rule, active = well fitted inhibition curve with a large enough effect; inconclusive = small, poorly fitted or top-dose-only effect, or another doubt; inactive = no such curve, though single readings can be large or run the other way.

SMILES	CHX counter	Shiga toxin inh	Pf growth 96h	HCMV inh	Pf growth 48h
CCCN(CC(=O)Nc1ccccc1C)C(=O)C1CC(=O)N(c2cccc(C)c2C)C1 (centres undefined)	.	.	11%	-20	5%
CC(C)(C)NS(=O)(=O)c1ccc(CCC(=O)N2CCCC2)cc1	8	-6	30%	-10	?
CCOC(=O)[C@]12CCC=C1N(Cc1ccc3c(c1)OCO3)C(=O)[C@H](CC(=O)N1CCCCC1)C2	.	.	.	-12	.
NC(N)=NCCC[C@H](NC(=O)[C@H](Cc1ccccc1)NC(=O)[C@@H]1CCCN1C(=O)[C@H](CO)NC(=O)[C@H](Cc1ccccc1)NC(=O)CNC(=O)[C@@H]1CCCN1C(=O)[C@@H]1CCCN1C(=O)[C@@H](N)CCCN=C(N)N)C(=O)O	-5	-6	.	.	.
CC(=O)c1ccc(COC(=O)Cc2ccc([N+](=O)[O-])cc2)cc1	1	5	87%	-21	29%
CCCc1nc2ccccc2c(=O)n1CC(=O)c1ccccc1	1	-2	23%	-24	5%
O=C(c1cc2ccc3cccnc3c2[nH]1)N1CCCCC1	.	.	.	-67*	.
CC(=O)c1ccc(S(=O)(=O)Nc2ccc(C(=O)N3CCC3)cc2)cc1	.	.	5%	-13	1%
Cn1sc(NC(=O)c2cccc(Cl)c2)nc1=O	16	51*	5%	64	46%
COc1ccc(S(=O)(=O)N2CCC(C(=O)NCc3ccncc3)CC2)cc1Cl	6	-6	1.9µM*	8	29%
Nc1nc(SCc2ccccc2Cl)ns1	17*	58*	4%	36	17%
Cc1cc(Cl)ccc1OCC(=O)NCCOC(=O)Nc1sc(=S)n(C)c1C	-1	-10	4.7µM*	?	7%
Cc1ccc(Cl)cc1NC(=O)C(C)n1nnc2sc3c(c2c1=O)CCCC3 (centres undefined)	.	.	.	-8	.
CCC(C(=O)Nc1ccccc1C(=O)OC)n1nc(C)c2c(C)n(-c3ccc(C)cc3)nc2c1=O (centres undefined)	.	.	.	-94*	.
COc1ccc2c(C)nc(Nc3nc(-c4ccccc4)cc(=O)[nH]3)nc2c1	-1	-6	-8%	-93*	3%
C=CCOc1ccc(/C=C/C(=O)OCC(=O)N(C)CC(=O)Nc2ccccc2Cl)cc1	.	.	10%	-29	-1%
O=C(Nc1ccccc1Cl)C(=O)c1cn(CC(=O)N2CCOCC2)c2ccccc12	59*	46*	12µM*	71	139%
CN(CC(=O)NCCc1ccc(F)cc1)Cc1cccs1	28*	26	12%	41	28%
O=C(Nc1ccsc1C(=O)O)c1ccc(Cl)cc1	27*	85*	61%	147	.
Cc1ccc2c(c1)c(=O)c1ccccc1n2CCCC(=O)Nc1ccc(C)c(C)c1	.	.	.	-61*	.
CN(C(=O)COC(=O)CN1C(=O)C2CC=CCC2C1=O)c1ccccc1 (centres undefined)	.	.	1%	-8	11%
Cc1ccc(NC(=S)N/N=C/c2ccc([N+](=O)[O-])s2)cc1	47*	+	31%	-74*	9.3µM*
COc1cc(NC(=O)CN2C(=O)CN(C)C2=O)c(C)cc1[N+](=O)[O-]	-1	14	1%	-2	?
O=C(COC(=O)c1ccccc1Br)NC1CCCCCCC1	.	.	.	-15	.
Cc1cc(=O)[nH]c(N/N=C/c2c[nH]c3ccccc23)n1	29*	27	5%	40	?
SMILES	CHX counter	Shiga toxin inh	Pf growth 96h	HCMV inh	Pf growth 48h
COc1ccc(C)cc1NC(=O)C1COc2ccccc2O1 (centres undefined)	38*	103*	?	-12	-3%
O=C(Nc1nccs1)c1cnccn1	2	24	51%	29	22%
COc1cc(NS(=O)(=O)c2ccc([N+](=O)[O-])cc2)c2ncccc2c1	5	-11	.	.	.
Cc1ccc2c(=O)cc(C(=O)Nc3c(C)cccc3C)oc2c1	.	.	.	-13	.
CC(NC(=S)Nc1ccc(Cl)cc1Cl)C(c1cccs1)N1CCCC1 (centres undefined)	-1	9	12µM*	-38	?
COc1cc2cc(C(=O)N3CCOCC3)cc(-c3ccc(C)cc3)c2cc1OC	-3	-14	8.3µM*	?	?
COc1cc(NS(=O)(=O)c2ccc(N/C=C\C(=O)c3ccc(F)cc3)cc2)nc(OC)n1	71*	94*	438%	31	20%
COc1ccc(Cl)cc1NC(=O)COC(=O)C1=NNC(=O)CC1	.	.	.	-67*	.
CCCOc1ccc(C(=O)CCC(=O)NNC(=O)c2cccs2)cc1	.	.	23%	22	14%
Cc1ccc(N2CC(NS(=O)(=O)c3cccs3)CC2=O)cc1 (centres undefined)	.	.	2%	-17	-13%
C[C@H](CO)N1C[C@H](C)[C@@H](CN(C)C(=O)NC2CCCCC2)Oc2c(cccc2N(C)C)C1=O	.	.	.	-3	.
COc1ccccc1N1CCN(/N=C/C=C\c2ccco2)CC1	41*	53*	281%	47	198%
CCOc1ccc(S(=O)(=O)N2CCN(c3ccccc3)CC2)cc1C(N)=O	.	.	.	0	.
S=C=Nc1ccccn1	27*	53	?	17	?
Cc1cc(C(=O)N/N=C/c2c(C)nn(-c3ccccc3)c2Cl)n[nH]1	18*	49*	-7%	26	?
COc1cc(CN(C)c2ccc(S(=O)(=O)N3CCCC3)cn2)ccc1OC(F)F	.	.	?	-2	15µM*
CC(=O)N1[C@@H]2c3ccc(-c4cccnc4)c(=O)n3C[C@@H]2[C@@H](CO)[C@@H]1C(=O)NCc1ccccc1Cl	.	.	.	9	.
O=c1c2ccccc2c(/C=N/c2n[nH]c(CCCO)n2)c(O)n1-c1ccccc1Cl	-2	-23	0%	7	0%
C#CC1(O)CCC2C3CCc4cc(O)cc(C)c4C3CCC21C (centres undefined)	.	.	.	-28	.
O=C(NC1(Cc2ccccc2)CCN(CCc2cccs2)C1=O)c1ccccc1 (centres undefined)	.	.	?	-38	0%
COCCCn1cc(C(=O)c2ccccc2OCC(=O)Nc2cccc(F)c2)cc(C#N)c1=O	9	50	?	-24	?
CCN(CC)c1ccc(N=Cc2c(C)[nH]c3ccccc23)cc1	-1	-2	4.7µM*	-17	1.9µM*
COCCN(C(=O)Cc1coc2cc(C)c(C)cc12)c1c(N)n(Cc2ccccc2)c(=O)[nH]c1=O	.	.	-3%	-17	-24%
O=C(Nc1ccccc1)O[C@@H]1C[C@H]2CCC(=O)N3CC[C@@H](C1)[C@@H]23	31*	38*	68%	.	108%
NC(=O)c1ccc(NC(=O)CN2CCN(c3ccc(Cl)cc3)CC2)cc1	-5	-18	12µM*	-14	7%
Cc1ccc2[nH]c(=O)c(CN(CCCN3CCOCC3)C(=O)Nc3cccc(Cl)c3)cc2c1	1	-4	1%	-28	8.3µM*
CC(=O)O[C@@H](C[C@@H](C)C1=C2C[C@H](O)C3[C@@]4(C)CCC(=O)C(C)(C)C4CC[C@]3(C)[C@@]2(C)CC1)[C@H]1OC1(C)C (some centres undefined)	.	.	.	-31	.
Cc1nc(-c2ccc(S(=O)(=O)N3CCN(C4c5ccccc5-c5ccccc54)CC3)s2)cs1	30*	94*	?	-14	?
